# Assay results published in PubChem BioAssay AID2283186 (EPA ToxCast).
# Activity calls are given as the source filed them. Rule for the calls: active = hit-call score of the fitted dose curve at least 0.9, where 1 is the maximum; inactive = score below 0.9.
# Molecular target: human p21 Activated Kinase 2 (PAK2), PAK2 (gene 5062) (UniProt Q13177)
# Experiment: NVS_ENZ_hPAK2: NovaScreen (NVS) Enzymatic Assay for human p21 Activated Kinase 2 (PAK2)
# Experimental: NVS_ENZ_hPAK2 is a biochemical, single-readout assay that uses extracted gene-proteins in a cell-free assay. Measurements were taken 1 hour after chemical dosing in a 384-well plate.NVS_ENZ_hPAK2 is one of one assay component(s) measured or calculated from the NVS_ENZ_hPAK2 assay. It is designed to make measurements of enzyme activity, a form of enzyme reporter, as detected with fluorescence intensity signals by Fluorescence and electrophoretic mobility shift technology.Data from the assay component NVS_ENZ_hPAK2 was analyzed into 1 assay endpoint. This assay endpoint, NVS_ENZ_hPAK2, was analyzed in the positive analysis fitting direction relative to DMSO as the negative control and baseline of activity. Using a type of enzyme reporter, loss-of-signal activity can be used to understand changes in the enzymatic activity as they relate to the gene PAK2. Furthermore, this assay endpoint can be referred to as a primary readout, because this assay has produced multiple assay endpoints where this one serves a enzymatic activity function. To generalize the intended target to other relatable targets, this assay endpoint is annotated to the kinase intended target family, where the subfamily is serine/threonine kinase. […]
# Chain of human p21 Activated Kinase 2 (PAK2), PAK2 (gene 5062) (Q13177 whole entry, looked up): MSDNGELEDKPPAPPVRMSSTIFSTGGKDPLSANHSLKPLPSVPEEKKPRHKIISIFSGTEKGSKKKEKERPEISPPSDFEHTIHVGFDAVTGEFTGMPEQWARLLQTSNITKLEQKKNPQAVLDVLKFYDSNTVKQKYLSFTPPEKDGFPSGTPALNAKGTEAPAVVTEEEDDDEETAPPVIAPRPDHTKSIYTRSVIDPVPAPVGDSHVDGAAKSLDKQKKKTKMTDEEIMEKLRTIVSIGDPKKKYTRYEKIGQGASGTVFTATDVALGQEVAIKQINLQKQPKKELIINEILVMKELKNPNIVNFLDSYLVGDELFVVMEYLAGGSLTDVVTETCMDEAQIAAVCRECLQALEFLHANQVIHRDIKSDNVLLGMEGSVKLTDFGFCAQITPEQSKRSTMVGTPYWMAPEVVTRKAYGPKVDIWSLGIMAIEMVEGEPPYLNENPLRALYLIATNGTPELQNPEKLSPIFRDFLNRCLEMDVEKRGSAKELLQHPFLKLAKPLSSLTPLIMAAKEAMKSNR
row,Compound,outcome
1,CC(C)(c1ccc(O)cc1)c1ccc(O)cc1,inactive
2,COCCO,inactive
